Only some compounds are listed: those with a hit (about 6.8% of all), similar ones and a draw of the others.
SW480 rereplic: induces DNA re-replication in SW480 colon adenocarcinoma cells | AID 624297 | hit rate 1.8% among 340,000 | SW480 DNA re-replication, Hoechst DNA content imaging, 48 h | Potency, µM (top dose mostly 46.1 µM), for inactives: top-dose re-replication activation, actives largely listed as activators; further: % of control where 0% means no effect; nearly all actives have a fitted effect of over 55% in size
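First, 250 cells per well were seeded. Next, compound or vehicle (23 nL) was pinned in, plates sat 48 hr at 37 C. Finally Hoechst was added for 40 min before fluorescence scanning.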
TSG101-PTAP inh: blocks PTAP/TSG101 interaction to inhibit HIV-1 budding | Q99816 | Fluorescence polarization, FITC-PTAP peptide / Tsg101 binding | Potency, µM (highest dose often 115 µM), without a hit: top-dose activity change, negative = inhibition, actives largely listed as inhibitors | 340,000 tested, under 10 active | AID 493005; active means well fitted inhibition curve with a large enough effect in the main read-out, with a control signal flat, not every such curve was filed as active; inconclusive means small, poorly fitted or top-dose-only effect, or effect the other way, or a change in a side signal; inactive means no such curve, though single readings can be large or run the other way; further: % of control where 0% means no effect
Target sequence (Q99816 whole entry, looked up): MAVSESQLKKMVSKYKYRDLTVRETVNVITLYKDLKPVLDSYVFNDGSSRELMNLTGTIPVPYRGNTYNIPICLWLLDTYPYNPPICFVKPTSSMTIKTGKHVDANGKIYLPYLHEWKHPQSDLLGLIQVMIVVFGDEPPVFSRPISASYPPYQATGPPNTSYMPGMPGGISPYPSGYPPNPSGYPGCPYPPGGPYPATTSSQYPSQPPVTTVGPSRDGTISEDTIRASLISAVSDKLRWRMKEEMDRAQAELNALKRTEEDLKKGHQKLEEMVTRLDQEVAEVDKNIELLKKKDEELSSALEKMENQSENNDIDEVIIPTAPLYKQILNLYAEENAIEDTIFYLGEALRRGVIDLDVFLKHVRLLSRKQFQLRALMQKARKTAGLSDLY
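FP read-out: FITC-PTAP peptide, 50 nM final, binding Tsg101 binding domain, 10 uM final; 20 min, r.t.; 10 mM HEPES pH 7.5, 0.15 M NaCl, 0.01% Tween 20, 3 mM EDTA, 0.1 mM TCEP.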
PINK1 modulator: modulators of PINK1 expression; hit rate 0.2% among 410,000; PINK1 immunofluorescence, high-content cytometry, 24 h; AID 624263; Potency, µM (highest dose often 76.6 µM), inactives show top-dose activation (PINK1 increase), most hits filed as activators; active means well fitted activation curve with a large enough effect; inconclusive means small, poorly fitted or top-dose-only effect; cell line not stated here; further: % of control where 0% means no effect; nearly all actives have a fitted effect of over 65% in size
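Cells are seeded, rested 12 hours, then given compound at five concentrations or DMSO for 24 hours. After fixation, blocking and antibody staining, PINK1 amount and mitochondrial localization are scored; CCCP serves as control.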
MCF10A rereplic: induces DNA re-replication in MCF 10a normal breast cells; MCF 10A DNA re-replication, Hoechst nuclear intensity, 48 h; Potency, µM (highest dose often 46.1 µM), inactives show at the top dose activity, positive = re-replication, most hits filed as activators; hit rate 2.9% among 350,000; further: % of control where 0% means no effect; nearly all actives have a fitted effect of over 50% in size
KB-V1 MDR tox: kills drug-selected multidrug resistant KB-V1 cells; Potency, µM (doses to about 46.1 µM), most hits filed as cytotoxic; KB-V1 MDR cells viability, CellTiter-Glo, 72 h; hit rate 3.4% among 400,000; further: on the % scale 0 is the no-effect control and ±100 the full control effect; nearly all actives have a fitted effect of over 60% in size
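Potencies derive from concentration-effect curves fitted to normalized luminescence (CellTiter-Glo) of KB-V1 cells treated for 72 h at 37 degrees C in phenol-red-free DMEM containing 10% FBS.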
KB-3-1 tox: KB-3-1 parental cell cytotoxicity | KB-3-1 viability, CellTiter-Glo ATP luminescence, 72 h | hit rate 1.4% among 400,000 | Potency, µM (top dose mostly 46.1 µM), actives largely listed as cytotoxic | AID 1347075; further: on the % scale 0 is the no-effect control and ±100 the full control effect; nearly all actives have a fitted effect of over 60% in size
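Parental KB-3-1 adenocarcinoma cells in phenol-red-free DMEM with 10% FBS were pin-treated with compounds at several concentrations, incubated 72 h at 37 °C, and viability read by CellTiter-Glo luminescence; concentration-effect curves were fitted after normalization.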
* hit, by the source's call; i = inactive; ? = inconclusive; / = no result given; [ ] = another dose, or the depositor's remark. Unless noted, the call rests on the fitted dose curve; in most records, active means well fitted curve in the direction sought with a large enough effect; inconclusive means small, poorly fitted or top-dose-only effect, or another doubt; inactive means no such curve, though single readings can be large; an effect the other way counts as inactive or inconclusive. Potency means the concentration at half of the fitted maximal effect.

SMILES	SW480 rereplic	TSG101-PTAP inh	PINK1 modulator	MCF10A rereplic	KB-V1 MDR tox	KB-3-1 tox
COc1cc(/C=C2\C(=O)N(c3ccccc3)N=C2C)ccc1Oc1ccc([N+](=O)[O-])cc1[N+](=O)[O-]	-118%	-6%	1%	9.2µM*	i	i
CCn1c(CCC(=O)Nc2nc3c(s2)CCCC3)nc2cc(S(=O)(=O)N(C)C)ccc21	-4%	-3%	-2%	0%	23µM*	i
N=c1c(S(=O)(=O)c2ccc(Cl)cc2)cc2c(=O)n3ccccc3nc2n1CCN1CCOCC1	12%	-4%	3%	22%	13µM*	i
COc1ccc2c(c1)CCc1c(C(=O)Nc3ccc(F)c(Cl)c3)noc1-2	/	/	2%	/	?	i
c1ccc(-c2cc(N3CCOCC3)nc3ccccc23)cc1	7%	-2%	-1%[38.3 µM]	29%	21µM*	i
O=C(NCc1ccccc1Cl)C(=O)NCC(c1ccc2c(c1)OCO2)N1CCOCC1 (centres undefined)	/	/	-1%	/	i	i
CCOC(=O)C1C(C(=O)OCC)C1(c1ccccc1)c1ccccc1 (centres undefined)	7%	2%	-3%	?	10µM*	i
COc1cc(-c2nc3ccccn3c2Nc2ccccc2C)ccc1O	/	/	1%	/	i	i
O=C(COc1cccc2ccccc12)Nc1cc(Cl)ccc1C(=O)O	1%	-4%	10%	6.5µM*	?	i
CC(=O)Oc1ccccc1Cn1c(C)c(C(=O)NCc2cccc([N+](=O)[O-])c2)sc1=O	/	/	-1%	/	18µM*	i
COc1ccccc1NC(=O)c1c(-c2ccc(C)cc2)nnc2ccccc12	/	/	1%	/	i	i
CC(C)Cn1cc(NC(=O)NCc2cccc(Cl)c2)c2ccccc2c1=O	/	/	-3%	/	i	i
CCn1c(CNC(=O)c2cccs2)nnc1SCC(=O)NCCc1ccccc1	-10%	-3%	3%[38.3 µM]	11%	i	i
CCCCN1/C(=C/c2cccc[n+]2C)Sc2cc(NC(C)=O)ccc21	-22%	0%	1%	-3%	i	i
c1ccc2c(c1)c1ccccc1n1c(-c3ccc4c(c3)OCO4)nnc21	-2%	-7%	-2%	-1%	21µM*	?
Cc1ccc(S(=O)(=O)Nc2ccccc2C=Nc2cccc(C)c2C)cc1	4%	-3%	22%	?	i	i
CCOC(=O)C1CCCN(C(=O)Cc2ccc(OC)c(OC)c2)C1 (centres undefined)	-2%	0%	5%	0%	i	i
N#C/C(=N/Nc1ccc(OC(F)(F)F)cc1)C(N)=S	-8%	-7%	14µM*	?	?	?
COc1cccc(N=Nc2c(N)[nH][nH]c2=O)c1	-4%	1%	-2%	18%	18µM*	i
CC(C)c1ccc(NC(=O)CCc2ccccc2)cc1	?	-2%	8%	8.2µM*	7.3µM*	?
O=C(Nc1cc(Sc2ccccn2)cc([N+](=O)[O-])c1)c1cccc(F)c1	-3%	-4%	14%	5%	13µM*	13µM*
Cc1cccc(Cc2c(C)nc3nc(SCc4cccc(F)c4)nn3c2C)c1	/	/	-1%	/	i	i
Cc1cc2c3c(c1)C(C)(c1ccccc1)CC(C)(C)N3C(=O)C21C(C#N)=C(N)OC2=C1C(=O)CC(C)(C)C2 (centres undefined)	18%	-2%	-4%[38.3 µM]	?	21µM*	?
CN(CC(=O)NCCc1ccc(S(N)(=O)=O)cc1)CC(=O)Nc1ccc(Cl)c(C(F)(F)F)c1	3%	-2%	0%	12%	i	16µM*
CCOC(=O)c1nnn(-c2nonc2N)c1-c1ccc(Br)cc1	-3%	-1%	2%	0.65µM*	i	i
SMILES	SW480 rereplic	TSG101-PTAP inh	PINK1 modulator	MCF10A rereplic	KB-V1 MDR tox	KB-3-1 tox
CCCN1CNc2c(c(=O)[nH]c(=S)n2CCc2cccc(C)c2C)C1	/	/	-1%	/	/	/
Cc1c(CCNC(=O)c2ccc(C(C)(C)C)cc2)sc2nc(-c3ccc(F)cc3)nn12	/	/	1%	/	/	/
COc1ccc(N2C(=O)[C@@H]3C[C@H]2CN3Cc2cccn2-c2ccc(Cl)cn2)c(C)c1	/	/	0%	/	/	/
Cc1cc([N+](=O)[O-])nn1CCCC(=O)O	-1%	-1%	0%	-7%	?	i
COc1ccc(S(=O)(=O)N2CCc3ccccc32)cc1C(=O)Nc1ccc(C(N)=O)cc1	6%	-2%	-1%	23µM*	i	?
CC(C)Oc1ccc(-c2nc3c(C#N)c[nH]n3c2NC2CCCCC2)cc1	/	/	1%	/	?	i
CCOc1ccc(Cn2c(CNS(=O)(=O)c3cccs3)nc3cccnc32)cc1	/	/	-1%	/	/	/
COC(=O)c1c(NC(=O)c2nn(C)cc2Cl)sc2c1CCCC2	-2%	-3%	?	6%	5.8µM*	i
Cc1ccc(S(=O)(=O)c2nc(-c3ccc(Cl)cc3)oc2N2CCCCCC2)cc1	/	/	2%	/	i	i
Cc1nn(C(=O)c2ccccc2)c(C)c1Sc1ccc(Cl)cc1	/	/	?	/	7.3µM*	?
CCOc1ccc(N/N=C(/C#N)C(N)=O)cc1	-4%	-6%	-2%[38.3 µM]	-6%	i	i
Cc1cc(NC(=O)C(C)SCC(=O)O)no1 (centres undefined)	-5%	0%	1%	-4%	i	i
CCOC(=O)CCc1ccc(NC(=O)/C=C/c2ccc([N+](=O)[O-])o2)cc1	7.3µM*	1%	-3%	9.2µM*	?	?

Compound activity from PubChem.
